# Screening results: PubChem, National Center for Advancing Translational Sciences (NCATS)
# An excerpt weighted towards active compounds, which were near 1.4% of everything screened.
# SARS PLpro yeast: qHTS of Yeast-based Assay for SARS-CoV PLP | 330,000 tested, 0.19% active | Potency, µM (series often up to 32.9 µM), inactives show at the highest dose activity, positive = growth rescue, usual class: activators | AID 485353, 2010 | S. cerevisiae expressing SARS-CoV PLpro, growth rescue; calls by dose curve; further: 0% is about no effect; nearly all actives have a fitted effect of over 55% in size
# NS1 function inh: qHTS Assay for Inhibitors of Influenza NS1 Protein Function; Potency, µM (highest dose often 46.1 µM), without a hit: top-dose activity, positive = more growth; 270,000 tested, 0.4% active; calls by dose curve; further: actives are rising curves; nearly all actives have a fitted effect of over 50% in size
#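 OD600 was taken as the measure of yeast growth restored by compound in an NS1-expressing S. cerevisiae strain. Cells had been washed out of glucose medium and diluted 1:100 into galactose -URA medium, pH 6.0.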
# AmpC inh detg: qHTS Inhibitors of AmpC Beta-Lactamase (assay with detergent); AmpC hydrolysis of nitrocefin, absorbance 480 nm, 0.01% Triton; Potency, µM (titrated, usually from 114 µM), without a hit: at the highest dose activity change, negative = inhibition, hits mostly inhibitors; 370,000 tested, 0.041% active;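 further: 0% = no-compound wells and -100% = no-enzyme wells; nearly all actives have a fitted effect of over 25% in size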
# Target sequence (P00811 whole entry, looked up): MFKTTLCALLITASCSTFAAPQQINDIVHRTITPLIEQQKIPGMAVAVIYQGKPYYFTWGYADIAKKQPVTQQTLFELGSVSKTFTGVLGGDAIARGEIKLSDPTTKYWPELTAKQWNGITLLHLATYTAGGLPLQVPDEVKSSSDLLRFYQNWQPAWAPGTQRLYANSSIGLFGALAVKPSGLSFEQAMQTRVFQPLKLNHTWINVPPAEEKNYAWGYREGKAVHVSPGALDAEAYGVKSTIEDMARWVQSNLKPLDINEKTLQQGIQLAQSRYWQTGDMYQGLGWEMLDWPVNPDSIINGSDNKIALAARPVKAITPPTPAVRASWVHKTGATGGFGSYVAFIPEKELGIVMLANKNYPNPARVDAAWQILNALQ
#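 20 mM phosphate pH 7.0 + 0.01% (detergent screen) or 0.0001% Triton X-100; 5.3 nM AmpC reagent; cpd preinc 15 min RT; nitrocefin (800 uM stock) to start; A480 q20 s × 4 min; Activity was normalised to no-enzyme and no-compound control wells.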
# Giardia FBPA inh-1: qHTS Assay for Inhibitors of Fructose-1,6-bisphosphate Aldolase from Giardia Lamblia. purified Giardia FBPA. A8B2U2. 290,000 tested, 0.71% active. AID 2451, 2010. Potency, µM (titrated, usually from 59.6 µM), for the others: top-dose activity, negative = inhibition, actives largely listed as inhibitors; further: on the % scale 0 is the no-effect control and ±100 the full control effect; nearly all actives have a fitted effect of over 55% in size
#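 Giardia FBPA (40 nM reagent) was preincubated 10 min at RT with compound (up to 57.5 uM final), then substrate plus GAPDH/TPI/NAD/arsenate coupling system with diaphorase/resazurin was added; resorufin fluorescence (525/598 nm) was read after 20 min.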
# AmpC no deterg: qHTS Inhibitors of AmpC Beta-Lactamase (assay without detergent); Potency, µM (doses to about 57.1 µM), inactives show at the top dose activity change, negative = inhibition, most hits filed as inhibitors; AmpC nitrocefin hydrolysis, absorbance 480 nm, 0.0001% Triton; AID 485341, 2010; 330,000 tested, 0.52% active; P00811;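 further: plate controls were no compound for no effect and no enzyme for full effect; nearly all actives have a fitted effect of over 20% in size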
#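 20 mM phosphate pH 7.0 + 0.01% (detergent screen) or 0.0001% Triton X-100; 5.3 nM AmpC reagent; cpd preinc 15 min RT; nitrocefin (800 uM stock) to start; A480 q20 s × 4 min; Activity was normalised to no-enzyme and no-compound control wells.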
# Giardia growth: qHTS Assay for Inhibitors of Fructose-1,6-bisphosphate Aldolase from Giardia Lamblia: Giardia lamblia growth inhibition | shares compounds with Giardia FBPA inh-1 | Giardia lamblia trophozoite growth inhibition | Potency, µM (series often up to 57.5 µM), for the others: at the top dose activity change, negative = inhibition, usual class: inhibitors | 1,500 tested, 5% active;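 further: trophozoites exposed to compound for 48 h at 37 °C; on the % scale 0 is the no-effect control and ±100 the full control effect; nearly all actives have a fitted effect of over 70% in size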
# Mammalian tox: qHTS Assay for Inhibitors of Fructose-1,6-bisphosphate Aldolase from Giardia Lamblia: Mammalian cellular toxicity; shares compounds with Giardia FBPA inh-1; mammalian cell viability counter-screen, qHTS; 1,500 tested, 4% active; Potency, µM (series often up to 57.5 µM), for inactives: top-dose viability change, negative = toxicity, most hits filed as inhibitors; AID 2786, 2010;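 further: Chinese hamster ovary cells used as mammalian cytotoxicity surrogate; viability measured as cellular ATP by luminescence; compound exposure lasted 48 h before reading; on the % scale 0 is the no-effect control and ±100 the full control effect; nearly all actives have a fitted effect of over 60% in size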
# Giardia FBPA inh-2: qHTS Assay for Inhibitors of Fructose-1,6-bisphosphate Aldolase from Giardia Lamblia: Primary screen confirmation | shares compounds with Giardia FBPA inh-1 | AID 2787, 2010 | purified Giardia aldolase enzyme activity, qHTS | 1,500 tested, 5% active | Potency, µM (series often up to 57.5 µM), for inactives: at the top dose activity change, negative = inhibition, usual class: inhibitors; further: on the % scale 0 is the no-effect control and ±100 the full control effect; nearly all actives have a fitted effect of over 45% in size
# Rabbit aldolase: qHTS Assay for Inhibitors of Fructose-1,6-bisphosphate Aldolase from Giardia Lamblia: Rabbit FBPA Selectivity. shares compounds with Giardia FBPA inh-1. Rabbit muscle FBPA enzyme inhibition, selectivity counter-screen. Potency, µM (titrated, usually from 57.5 µM), for inactives: at the highest dose activity, negative = inhibition, most hits filed as inhibitors. 1,500 tested, 4% active. AID 2794, 2010; further: on the % scale 0 is the no-effect control and ±100 the full control effect; nearly all actives have a fitted effect of over 60% in size
# Target sequence (P00883 whole entry, looked up): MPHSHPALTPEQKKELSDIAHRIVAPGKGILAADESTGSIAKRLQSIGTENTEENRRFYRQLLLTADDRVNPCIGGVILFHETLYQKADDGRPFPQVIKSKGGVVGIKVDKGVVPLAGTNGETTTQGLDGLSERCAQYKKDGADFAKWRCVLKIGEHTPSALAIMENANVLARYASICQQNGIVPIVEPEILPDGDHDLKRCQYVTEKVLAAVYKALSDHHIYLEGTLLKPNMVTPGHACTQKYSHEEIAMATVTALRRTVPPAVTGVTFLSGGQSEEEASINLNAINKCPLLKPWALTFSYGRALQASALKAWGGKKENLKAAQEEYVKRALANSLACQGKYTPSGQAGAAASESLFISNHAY
# GAPDH counter: qHTS Assay for Inhibitors of Fructose-1,6-bisphosphate Aldolase from Giardia Lamblia: Coupling assay counterscreen confirmation | 1,500 tested, 6% active | GAPDH coupling enzyme counterscreen, biochemical, qHTS | shares compounds with Giardia FBPA inh-1 | Potency, µM (highest dose often 57.5 µM), inactives show at the highest dose activity change, negative = inhibition, most hits filed as inhibitors; further: on the % scale 0 is the no-effect control and ±100 the full control effect; nearly all actives have a fitted effect of over 55% in size
# * hit, by the source's call; u = inconclusive; x = not tested or not shown; [ ] = remark or other dose. Unless noted, the call rests on the fitted dose curve; in most records, active means well fitted curve in the direction sought with a large enough effect; inconclusive means small, poorly fitted or top-dose-only effect, or another doubt; inactive means no such curve, though single readings can be large; an effect the other way counts as inactive or inconclusive. Potency means the concentration at half of the fitted maximal effect.
SMILES,SARS PLpro yeast,NS1 function inh,AmpC inh detg,Giardia FBPA inh-1,AmpC no deterg,Giardia growth,Mammalian tox,Giardia FBPA inh-2,Rabbit aldolase,GAPDH counter
c1nc(N2CCCCCC2)c2[nH]cnc2n1,1%,-105%,u,-9%,x,x,x,x,x,x
CCC1(CC)NC(=O)N(CC(=O)Nc2ccc(-n3cnnn3)cc2)C1=O,5%,x,x,x,-4%,x,x,x,x,x
COC(=O)C1(C)NC(c2cccs2)C2C(=O)N(c3ccccc3F)C(=O)C21 (stereo not given),-12%,-2%,u,1%,-27%,x,x,x,x,x
O=c1cc2c(=O)oc3cc(O)c(O)oc3c2c(O)c1O,1%,6%,-5%,2.8µM*,-15%,15%[10.4 µM],21%,-27%,u,-18%
COc1ccc(NCC(=O)N/N=C/C=C\c2ccccc2)cc1,-18%,26%,7%,u,-3%,x,x,x,x,x
COc1cc(CN2CCC(C(=O)NCC(C)(C)CN(C)C)CC2)ccc1OCc1ccccc1,-1%,-13%,u,22µM*,7%,u,-20%,9%,6%,11%
CCOc1ccc(CNC(=O)c2cc3cc(S(=O)(=O)N4CCCCC4)ccc3n2C)cc1,x,x,9%,x,x,x,x,x,x,x
Cc1cc(C)cc(NC(=O)Cc2ccc(S(=O)(=O)N3CCCC3)s2)c1,-2%,x,1%,x,-21%,x,x,x,x,x
O=C(OCc1nnc(-c2ccccc2)o1)c1ccc([N+](=O)[O-])s1,0%,x,7%,x,-21%,x,x,x,x,x
COc1ccc(N2CCN(CC(O)COC(c3ccc(F)cc3)c3ccc(F)cc3)CC2)cc1 (stereo not given),-1%,-3%,-3%,16µM*,63%,4%[10.4 µM],13%,-7%,-8%,3%
CCOCCOC(=O)c1[nH]c2c(c1C)C(=O)CC(c1ccc(N(C)C)cc1)C2 (stereo not given),-3%,-12%,-16%,-17%,8%,x,x,x,x,x
COC(=O)Cc1[nH]n(-c2nc3ccccc3s2)c(=O)c1C(C)=Nc1ccc(Cl)cc1,-6%,14%,5%,16µM*,-42%,u,-24%,3%,18%,13%
O=C(NCCO)c1cc2ccccc2cc1O,0%,-8%,-10%,2µM*,-21%,-11%[38.3 µM],-1%,u,u,u
C=CCn1c(-c2ccoc2)n[nH]c1=S,5%,3%,0%,2.5µM*,-12%,u,-4%,-1%,4%,0%
Cc1ccc(C)c(NC(=S)Nc2cccnc2)c1,1%,x,-11%,-3%,-12%,x,x,x,x,x
O=C(CSc1nnc(-c2ccco2)n1-c1ccccc1)NCc1ccco1,1%,21%,0%,x,-24%,x,x,x,x,x
CN1CCN(CC(=O)Nc2ccc(S(=O)(=O)N(C)C)cc2)CC1,-3%,9%,-3%,14µM*,1%,u,-10%,5%,-4%,1%
Nc1ccc(C(=O)CC(=O)Nc2ccc(Cl)cc2)cc1,14%,6%,5%,3%,-34%,x,x,x,x,x
CCC(=O)NC(c1cccs1)c1cc([N+](=O)[O-])c2cccnc2c1OC (stereo not given),-1%,x,u,x,131%,x,x,x,x,x
Nc1ccc2oc(-c3cc(Br)ccc3Cl)nc2c1,-5%,15%,-1%,-1%,0%,x,x,x,x,x
COc1ccccc1N1CCN(C(C)C(=O)N2CC(C)OC(C)C2)CC1 (stereo not given),2%,x,1%,5.6µM*,-12%,9%[10.4 µM],4%,-5%,-8%,5%
NS(=O)(=O)c1ccc(NC(=S)NC(=O)c2ccc(Br)o2)cc1,1%,2%,0%,18µM*,-31%,7%[10.4 µM],0%,-3%,6%,6%
C/C(=N\NC(=S)Nc1cccc(C)c1)c1ccco1,0%,-1%,-8%,1%,26%,x,x,x,x,x
O=C(O)C1CCc2sc3[nH]c(=S)n(-c4ccccc4)c(=O)c3c21 (stereo not given),1%,14%,-4%,20µM*,-50%,-6%[10.4 µM],3%,-6%,5%,6%
COc1ccc(C=O)cc1OS(=O)(=O)c1ccc(NC(C)=O)cc1,4%,8%,5%,0%,-12%,x,x,x,x,x
SMILES,SARS PLpro yeast,NS1 function inh,AmpC inh detg,Giardia FBPA inh-1,AmpC no deterg,Giardia growth,Mammalian tox,Giardia FBPA inh-2,Rabbit aldolase,GAPDH counter
COc1ccc(C(=O)O)nc1C,1%,3%,-9%,4µM*,-5%,8%[38.3 µM],-6%,-4%,-5%,2%
CN(C)c1ccc(N/C=C/C(=O)C(C)(C)C)cc1,-15%,-1%,2%,14µM*,-21%,u,-17%,-49%,u,-21%
O=C(CCCCCNc1nc(=S)[nH]c2ccccc12)NCCc1c[nH]c2ccccc12,-2%,-11%,u,7%,-57%,x,x,x,x,x
COc1ccc2sc(N(Cc3cccnc3)C(=O)CCc3ccccc3)nc2c1,x,x,-2%,x,x,x,x,x,x,x
Cc1nnc(NC(=O)CN2CC(C)OC(C)C2)s1 (stereo not given),1%,14%,-12%,2.5µM*,-9%,-5%[38.3 µM],-7%,0%,2%,4%
CN(C)S(=O)(=O)c1ccc(NC(=S)NC(=O)c2ccc(Br)o2)cc1,0%,x,-3%,16µM*,-52%,3%[10.4 µM],-8%,1%,7%,15%
CCOC(=O)Cc1csc(NC(=S)NC(=O)c2ccc(F)cc2)n1,4%,-13%,-8%,7.9µM*,-25%,-27%,-4%,12%,7%,9%
